Screens as filed in PubChem.
Compounds with a hit are over-represented: about 2.9% of the library has one in this group of screens.
PfHsp90 yeast 2: growth inhibition of yeast expressing Plasmodium Hsp90 | inhibition, % at 9.4 µM | actives 0.32% (n = 310,000) | S. cerevisiae expressing PfHsp90, BacTiter-Glo ATP, 48 h; yeast lacking PDR1 and PDR3 efflux regulators;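 active = every replicate shows inhibition above about 80%, whatever the replicate mean, limit read from the data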;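 note: 0% = DMSO neutral controls and 100% = 20 µM radicicol positive controls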
N-glyco inh: N-linked glycosylation inhibition | AID 588692 | D54 ERlucT glycosylation luciferase reporter, 24 h; percent of 100 nM tunicamycin response | reporter increase, % at 12.5 µM | actives 0.23% (n = 360,000);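 active = mean luciferase reporter signal, scaled so untreated is 0 and the glycosylation-blocking control 100, at or above a set limit in every replicate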;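 note: luciferase carries N-glycosylation sites so blocking glycosylation raises the light; 0% = median of neutral control wells and 100% = median of 100 nM tunicamycin wells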
Wnt act: Wnt/beta-catenin pathway activation | Wnt/beta-catenin reporter cell assay, activator, plate reader | activation, % at 9.35 µM | actives 1.2% (n = 300,000) | AID 743398; in the data active = activation above about 30%, passing the limit was not always enough;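 note: 0% = neutral control wells and 100% = positive control wells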
TRPM1 prom inh: MITF TRPM1 promoter inhibition in SK-MEL-5 cells | SK-MEL-5 TRPM1 promoter luciferase, 24 h | inhibition, % at 12.5 µM | actives 0.83% (n = 330,000) | AID 488899;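 active = mean inhibition across replicates of 60% or more, whatever share of single replicates reaches that level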
MITF TRPM1 HTS: activators of MITF-driven TRPM1 promoter activity in SK-MEL-5 cells | actives 0.75% (n = 300,000) | activation, % at 12.5 µM | AID 588334 | SK-MEL-5 TRPM1-promoter luciferase, 24 h; % of positive control, neutral wells = 0;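 active = mean activation of at least 80% with every replicate also reaching 80%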;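 note: 0% = neutral control wells and 100% = parthenolide positive control wells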
NSD2 HMT inh: NSD2 (human) methyltransferase inhibition; O96028; NSD2 peptide methylation, AlphaScreen, 120 min; inhibition, % at 12.5 µM; actives 0.54% (n = 310,000); AID 743445; in the data active = inhibition above about 50%
The depositor's hits bear a star.

For COCCN1C(=O)[C@H]2C[C@@]13O[C@H](c1ccccn1)N=C3CC1c3ccccc3C[C@@]12C (stereo partly specified) the results were Wnt act 0.
COCCNC(=O)c1ccc2c3n(nc2c1)-c1ccccc1CO3 was read as N-glyco inh -6, Wnt act 13, TRPM1 prom inh -72 and MITF TRPM1 HTS 73.
For COc1cc(SC)ccc1C(=O)OC(C)C(=O)NC1CCCC1 (stereo unspecified) the results were PfHsp90 yeast 2 5, N-glyco inh 0, Wnt act 17, TRPM1 prom inh -4, MITF TRPM1 HTS 6 and NSD2 HMT inh -1.
For COc1cccc(C2=NOC(C(=O)Nc3ccc4c(c3)OCO4)C2)c1OC (stereo unspecified) the results were PfHsp90 yeast 2 0, N-glyco inh 1, Wnt act -1, TRPM1 prom inh 4, MITF TRPM1 HTS -2 and NSD2 HMT inh 2.
For CCCCn1c(/C=N/Nc2nc3ccccc3[nH]2)nc2ccccc21 the results were PfHsp90 yeast 2 -19, N-glyco inh 0, Wnt act 15, TRPM1 prom inh 9, MITF TRPM1 HTS -2 and NSD2 HMT inh 13.
CC1CC(C)CN(CCCNC(=O)c2cc3c(s2)-c2ccccc2OC3)C1 (stereo unspecified) was read as PfHsp90 yeast 2 9, N-glyco inh 0, Wnt act 3, TRPM1 prom inh -14, MITF TRPM1 HTS 17 and NSD2 HMT inh -23.
Screening O=C(c1cc(-c2cccc(Cl)c2)on1)N1CCN(c2ccccc2)CC1 returned PfHsp90 yeast 2 13, N-glyco inh 0, Wnt act 9, TRPM1 prom inh -3, MITF TRPM1 HTS 2 and NSD2 HMT inh 12.
Screening CNC(=O)CCc1nc(-c2ccc(C(C)C)cc2)no1 returned NSD2 HMT inh -2.
Screening Cc1ccc(NC(=O)c2ccccc2F)c(NC(=O)c2ccccc2F)c1 returned PfHsp90 yeast 2 -1, N-glyco inh -2, Wnt act 26, TRPM1 prom inh -20 and NSD2 HMT inh 0.
O=C(COc1ccccc1[N+](=O)[O-])Nc1ccc(Br)cc1 was read as PfHsp90 yeast 2 -7, N-glyco inh -2, Wnt act 48*, TRPM1 prom inh -80 and MITF TRPM1 HTS 80.
Screening Cc1cccn2cc(-c3ccc(F)cc3)nc12 returned N-glyco inh -16, Wnt act 55*, TRPM1 prom inh 3, MITF TRPM1 HTS -2 and NSD2 HMT inh 0.
Screening O=C1/C(=C\c2ccc(Cl)c(Cl)c2)CN(C(=O)CCN2CCOCC2)C/C1=C/c1ccc(Cl)c(Cl)c1 returned PfHsp90 yeast 2 107*, N-glyco inh -21, Wnt act -12, TRPM1 prom inh 118* and NSD2 HMT inh -1.
For CC1(C)C=C2C(N(CC3CC3)C(=N)N2C(=O)OCc2ccccc2)n2c(=O)n(-c3ccccc3)c(=O)n21 (stereo unspecified) the results were NSD2 HMT inh 2.
Screening O=C1/C(=C/c2cccc3ccccc23)CCCc2ccccc21 returned PfHsp90 yeast 2 42, N-glyco inh -1, Wnt act 42*, TRPM1 prom inh -50, MITF TRPM1 HTS 52 and NSD2 HMT inh -1.
Cc1ccc(S(=O)(=O)N2[C@@H](CO)CO[C@H]2CC(=O)c2cccc3ccccc23)cc1 was read as Wnt act -6 and NSD2 HMT inh -1.
For Cc1cc(C)c2ccc(C)[n+]([O-])c2c1O the results were N-glyco inh 1, TRPM1 prom inh -9 and NSD2 HMT inh 2.
Screening O=c1[nH]c(CSc2ccccn2)nc2ccccc12 returned PfHsp90 yeast 2 -2, N-glyco inh -7, Wnt act 31*, TRPM1 prom inh -50, MITF TRPM1 HTS 59 and NSD2 HMT inh 1.
`Cc1ccc(OCCSc2ncnc3nc[nH]c23)cc1` gave PfHsp90 yeast 2 -16, N-glyco inh -3, TRPM1 prom inh -85, MITF TRPM1 HTS 90* and NSD2 HMT inh 0.
Screening CCOc1ccc(-n2c(-c3ccc(Br)cc3)c[n+]3c2CCCCC3)cc1 returned PfHsp90 yeast 2 11, N-glyco inh 0, Wnt act -3, TRPM1 prom inh 63*, MITF TRPM1 HTS -61 and NSD2 HMT inh 3.
